# The list is not random: actives were taken first. Their share in the collection is about 18%.
# TDP1 cell noCPT: qHTS for Inhibitors of human tyrosyl-DNA phosphodiesterase 1 (TDP1): qHTS in cells in absence of CPT. DT40 Tdp1-/- hTDP1 cells, no CPT, ATP luminescence, 48 h. Potency, µM (series often up to 46.2 µM), for the others: top-dose activity change, negative = growth inhibition, usual class: inhibitors. 15% of 420,000 active; further: potency means the concentration at half of the fitted maximal effect; nearly all actives have a fitted effect of over 55% in size
#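 No-CPT arm: Tdp1-/-;hTDP1 DT40 cells (400/well) plus compounds, incubated ≥48 hr at 37 °C. Readout CellTiter-Glo luminescence.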
# RORg inh: qHTS for inhibitors of ROR gamma transcriptional activity; Nuclear receptor ROR-gamma (Mus musculus), P51450; Drosophila S2 Gal4-RORgamma UAS-luciferase reporter, 20 h; Potency, µM (series often up to 53.6 µM), for inactives: top-dose activity change, negative = inhibition, usual class: inhibitors; 5.4% of 310,000 active; further: potency means the concentration at half of the fitted maximal effect; nearly all actives have a fitted effect of over 60% in size
# Target sequence (P51450 whole entry, looked up, the tested form may be a part): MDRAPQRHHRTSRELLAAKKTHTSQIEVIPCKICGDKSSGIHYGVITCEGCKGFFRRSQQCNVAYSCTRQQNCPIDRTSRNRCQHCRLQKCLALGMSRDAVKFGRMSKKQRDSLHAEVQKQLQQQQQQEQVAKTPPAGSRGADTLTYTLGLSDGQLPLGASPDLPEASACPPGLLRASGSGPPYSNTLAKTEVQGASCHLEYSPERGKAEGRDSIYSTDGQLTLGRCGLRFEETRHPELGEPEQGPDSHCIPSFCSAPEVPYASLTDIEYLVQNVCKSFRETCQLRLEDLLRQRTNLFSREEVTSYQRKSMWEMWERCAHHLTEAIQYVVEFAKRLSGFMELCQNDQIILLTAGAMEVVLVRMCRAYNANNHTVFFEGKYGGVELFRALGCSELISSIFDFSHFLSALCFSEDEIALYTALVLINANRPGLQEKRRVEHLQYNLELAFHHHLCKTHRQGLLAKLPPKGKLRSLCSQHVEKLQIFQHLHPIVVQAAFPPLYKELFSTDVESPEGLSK
#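 Stably transfected Drosophila Schneider cells are the test system, with ROR gamma fused to Gal4 and luciferase under UAS control; luminescence is read after 20 hr of 700 uM copper sulfate induction at ambient temperature.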
# IL-1B inflam inh: qHTS for Inhibitors of Inflammasome Signaling: IL-1-beta AlphaLISA Primary Screen. activity change, % at 57.5 µM. AID 743279, 2014. THP-1 LPS/ATP IL-1B secretion, AlphaLISA, 16 h; active compounds read low. 4.7% of 360,000 active; in the data active means activity change below about -50%; inconclusive means mostly about -30% to -49%
#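 THP-1 cells pretreated 1 hr with compounds (up to 57.5 uM final), then stimulated with LPS (250 ng/mL final) plus ATP (1.25 mM final); secreted IL-1B measured by AlphaLISA after 16 hr, decreased signal indicating inhibition.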
# LDHA block: qHTS assay for inhibitors of human lactate dehydrogenase; L-lactate dehydrogenase A chain (Homo sapiens), P00338; purified LDHA, NADH/diaphorase-resazurin fluorescence; active compounds read low; activity change, % (values are at about 110 or 230 µM); 0.15% of 480,000 active; AID 1347041, 2019; in the data active means activity change below about -30%; inconclusive means mostly about -25% to -30%;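 further: plate controls were DMSO wells for no effect and wells without enzyme for full effect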
#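 Human LDH5 (2 nM) was incubated with 0.06 mM NADH and 0.2 mM pyruvate for 5 min at room temperature in Tris pH 7.4. Remaining NADH was coupled through diaphorase/resazurin, and resorufin fluorescence was read at 0 and 20 min.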
# Gal4-VP16 FLuc: VP16 counterscreen qHTS for inhibitors of ROR gamma transcriptional activity. Drosophila S2 Gal4-VP16 UAS-luciferase, luminescence, 20 h. Potency, µM (series often up to 53.6 µM), for the others: top-dose activity, negative = inhibition, actives largely listed as inhibitors. 3.5% of 310,000 active;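 further: Gal4-VP16 expression switched on by copper sulfate through the metallothionein promoter; potency means the concentration at half of the fitted maximal effect; nearly all actives have a fitted effect of over 50% in size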
# TDP1 cell CPT: qHTS for Inhibitors of human tyrosyl-DNA phosphodiesterase 1 (TDP1): qHTS in cells in presence of CPT; chicken DT40 Tdp1-/-;hTDP1 cells + 20 nM CPT, ATP luminescence, 48 h; Potency, µM (series often up to 46.2 µM), for the others: top-dose activity change, negative = growth inhibition, actives largely listed as inhibitors; 12% of 420,000 active; further: potency means the concentration at half of the fitted maximal effect; nearly all actives have a fitted effect of over 55% in size
#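 Chicken DT40 Tdp1-/- cells stably complemented with human TDP1 were seeded at 400 cells/well in medium containing 20 nM camptothecin, exposed to pin-transferred compounds, and grown at 37 °C for at least 48 hr. Viability was read as ATP luminescence.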
# * marks the source's active call; other numbers are inactive results; ? = inconclusive; · = no result given; [ ] = dose if it differs, or a comment. Unless noted, the call rests on the fitted dose curve; in most records, active means well fitted curve in the direction sought with a large enough effect; inconclusive means small, poorly fitted or top-dose-only effect, or another doubt; inactive means no such curve, though single readings can be large; an effect the other way counts as inactive or inconclusive. Unless noted, on the % scale 0 is the no-effect control and ±100 the full control effect.
SMILES,TDP1 cell noCPT,RORg inh,IL-1B inflam inh,LDHA block,Gal4-VP16 FLuc,TDP1 cell CPT
CC(C)n1ncc2c(C(=O)Nc3ccc(S(C)(=O)=O)cc3)cc(C3CC3)nc21,?,·,-26,-4,·,?
CCn1c(C)c(C)c2cc(C(=O)Nc3cccc(Cl)c3)ccc21,18µM*,2%,?,-6,-25%,?
c1ccc2c3c([nH]c2c1)CCCC3,?,·,·,-1,·,-2%
O=C(CCC(=O)OCC(=O)c1ccc([N+](=O)[O-])cc1)Nc1ccccc1Cl,?,2%,5,1,2%,18µM*
Cc1cccc(C(=O)Nc2nnc(-c3ccc(C(C)(C)C)cc3)s2)c1,?,14µM*,23,-8,4%,?
CC(C)C(N)c1csc(Nc2nncc3ccccc23)n1 (stereo unspecified),16µM*,·,0,1,·,?
Cc1cccc(NC(=S)N(CCCN2CCOCC2)C(C)c2cc3ccccc3o2)c1 (stereo unspecified),-30%,13µM*,5,-6,-2%[10 µM],-11%
CCOC(=O)c1c(C)[nH]c(C(=O)OCC(=O)Nc2sc(C(=O)N(C)C)c(C)c2C(=O)OCC)c1C,23µM*,·,-51*,0,·,?
CC(C)CCOc1ccc(/C=C(/CC(=O)O)c2nc3ccccc3s2)cc1,·,·,·,3,·,·
Cc1ccc(NC(=O)CSc2ncnc3ccccc23)c(C)c1,·,·,·,-11,·,·
C[C@@H]1COC(=O)[C@@H](CC(=O)OC(C)(C)C)C/C=C\C[C@@H](CC(=O)N[C@H](CO)Cc2ccccc2)C(=O)N1,-23%,·,7,-2,·,-15%
O=C(c1cc(S(=O)(=O)N2CCN(c3ccccc3)CC2)ccc1Cl)N1CCCCCCC1,15µM*,·,-53*,-8,·,?
COc1cc(C2C3=C(COC3=O)Oc3cc4c(cc32)OCO4)ccc1OC(C)=O (stereo unspecified),1.8µM*,·,22,-1,·,1.6µM*
Cc1ccc(NC(=O)CN(C)C(=O)CCc2ncc(-c3ccccc3)o2)cc1,·,·,·,1,·,·
O=C(O)Cn1ncc(=O)c2ccccc21,·,·,·,2,·,·
CS(=O)(=O)CCCN,·,·,·,-1,·,·
CCc1cccc(C)c1NC(=O)CCS(=O)(=O)c1ccc2c(c1)oc(=O)n2C,15µM*,·,·,-3,·,?
O=C(N/N=C/c1ccoc1)c1ccccc1O,3%,10µM*,6,4,18µM*,-2%
COCn1c(-c2ccc(OC)cc2)nc2ccccc21,-27%,?,-20,-4,0%,-11%
COc1ccc(Nc2nc(-c3cccc([N+](=O)[O-])c3)nc3ccccc23)c(OC)c1,18µM*,31%,15,-3,-8%,?
O=C(COc1ccc(Cl)cc1Cl)NNC(=S)NC(=O)c1ccco1,?,11µM*,·,-8,?,?
O=c1ccc2c(ccc3ncccc32)o1,12µM*,·,?,-2,·,-17%
COc1cc(NC(=O)COc2ccc(-n3cnnn3)cc2)cc(OC)c1OC,?,·,-10,-5,·,23µM*
Cc1cccc(Cn2c(N3CCN(C(=O)c4ccco4)CC3)nc3c2c(=O)n(C)c(=O)n3C)c1,·,·,·,7,·,·
CCn1c(SC(C)C(=O)Nc2nc(C)c(C)s2)nnc1-c1ccc(F)cc1 (stereo unspecified),·,·,·,18,·,·
SMILES,TDP1 cell noCPT,RORg inh,IL-1B inflam inh,LDHA block,Gal4-VP16 FLuc,TDP1 cell CPT
C/C(=N\NC(=O)C1CC1c1ccc(C(C)(C)C)cc1)c1ccc2c(c1)CCCC2 (stereo unspecified),·,·,·,3,·,·
CCCn1nc(C(=O)NC(c2cccs2)C(C)C)c2ccccc2c1=O (stereo unspecified),·,·,·,5,·,·
CCCCC(CC)C(=O)Nc1ccccc1Br (stereo unspecified),·,·,·,2,·,·
COc1ccc(OC)c(N(CC(=O)NCCSCc2ccco2)S(=O)(=O)c2ccc(OC)c(OC)c2)c1,16µM*,-32%,18,-11,-14%,13µM*
S=C(NCc1ccco1)N/N=C/c1ccncc1,-3%,16µM*,12,-7,?,0%
COc1ccc(/C=N/NC(=O)c2cccc([N+](=O)[O-])c2)cc1OS(=O)(=O)c1ccccc1,16µM*,?,-19,-1,?,?
O=C(Nc1ccc2c3c(cccc13)CC2)C(Cl)(Cl)Cl,·,·,·,3,·,·
Cc1ccc(C)c(N2CCN(C(C(=O)NC3CCCC3)c3ccco3)CC2)c1 (stereo unspecified),12µM*,·,-55*,-8,·,?
CSc1nnc(Cn2c(=O)sc3ccccc32)n1-c1ccccc1,21µM*,21%,24,-12,8%,21µM*
O=C(Nc1ccccc1Cl)N1CCCN(c2nc(-c3ccccc3)ns2)CC1,?,23%,-20,2,-8%,?
O=C(CSc1nnnn1Cc1ccccc1)N1N=C(c2cc3ccccc3o2)CC1c1ccco1 (stereo unspecified),·,·,·,6,·,·
Cc1oc(-c2ccccc2)nc1C(=O)NCC(c1ccccc1)N1CCCC1 (stereo unspecified),·,·,·,8,·,·
